# According to PubChem BioAssay (Tox21):
# Unmarked numbers belong to inactive results. Calls come from the whole dose curve. Records with an inconclusive call do not appear.
# Biological target: Estrogen receptor (Homo sapiens) (UniProt P03372)
# Assay: qHTS assay to identify small molecule agonists of the estrogen receptor alpha (ER-alpha) signaling pathway in the presence of an antagonist (AID 1259383); note: top concentration of the series differs between compounds; nearly all actives have a fitted effect of over 15% in size
# Conditions: VM7Luc4E2 cells, ERE-luciferase, +ICI-182,780, 22 h; series mostly up to 92.4 µM; activation: at the top concentration
# Method in brief: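 In VM7Luc4E2 cells, 4,000 per well, compounds at 15 concentrations were co-incubated 22hr at 37C with 10.0nM final ICI-182,780. Luminescence from the stably transfected 4×ERE-luciferase reporter was recorded 30min after ONE-Glo addition.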
# % is set by controls: 0 for no effect and ±100 for the full control effect.
# Estrogen receptor (Homo sapiens), sequence (P03372 whole entry, looked up): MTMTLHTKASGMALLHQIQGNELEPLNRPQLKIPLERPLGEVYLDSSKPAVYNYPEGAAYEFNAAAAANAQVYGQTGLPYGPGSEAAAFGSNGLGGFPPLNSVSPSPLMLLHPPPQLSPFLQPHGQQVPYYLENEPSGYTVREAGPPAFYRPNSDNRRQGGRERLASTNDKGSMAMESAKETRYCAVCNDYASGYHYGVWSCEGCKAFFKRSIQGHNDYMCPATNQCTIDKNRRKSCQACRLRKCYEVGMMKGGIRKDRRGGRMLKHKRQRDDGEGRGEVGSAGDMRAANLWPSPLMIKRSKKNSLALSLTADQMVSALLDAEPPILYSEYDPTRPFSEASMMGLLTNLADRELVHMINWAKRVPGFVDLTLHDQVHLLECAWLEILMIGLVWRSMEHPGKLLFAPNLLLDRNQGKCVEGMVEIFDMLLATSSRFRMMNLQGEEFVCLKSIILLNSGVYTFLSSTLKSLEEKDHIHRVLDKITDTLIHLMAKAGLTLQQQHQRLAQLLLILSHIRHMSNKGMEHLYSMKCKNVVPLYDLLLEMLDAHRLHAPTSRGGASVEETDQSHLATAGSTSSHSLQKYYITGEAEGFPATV
row,Compound,activation
1,CO[C@@H]1[C@@H](O[C@@H]2O[C@H](C)[C@@H](O[C@H]3C[C@@](C)(O)[C@@H](O)[C@H](C)O3)[C@H](N(C)C)[C@H]2O)[C@@H](CC=O)C[C@@H](C)[C@@H](O[C@@H]2CC[C@H](N(C)C)[C@@H](C)O2)/C=C/C=C/C[C@@H](C)OC(=O)C[C@H]1OC(C)=O,0.53% [at 42.5 µM]
2,Oc1ccc(CCNCCCCCCNCCc2ccccc2)cc1O,-0.15% [at 42.5 µM]
3,Cc1cc(C)n(CO)n1,-0.239%
4,O=c1c2ccccc2oc2ccccc12,11.3%
5,CCCCCCCCCCCCCCCCCCCl,0.705% [at 8.39 µM]
6,CC(=O)Nc1cccc(N)c1,0.268%
7,Cc1ccc(NC=O)c(C)c1,-1.47%
8,Clc1nc2ccccc2nc1Cl,-0.658%
9,CC(=O)c1ccc(Cl)c(Cl)c1Cl,-0.433%
10,Cc1nc2sccn2c(=O)c1CCN1CCC(=C(c2ccc(F)cc2)c2ccc(F)cc2)CC1,-1.82% [at 42.5 µM]
11,CC(Cc1ccccc1)(NC(=O)CN)c1ccccc1 (configuration not stated),0.235% [at 42.5 µM]
12,O=C(c1ccco1)N1CCNCC1,0.536% [at 42.5 µM]
13,CC(COc1ccccc1)NC(C)C(O)c1ccc(O)cc1 (configuration not stated),0.144% [at 42.5 µM]
14,CCc1cnc(C(=O)O)c(C(=O)O)c1,0.34%
15,O=S(=O)(O)c1cc(Cl)c(Cl)cc1Cl,-2.01%
16,O=C(N[C@@H](Cc1ccccc1)[C@@H](O)C(=O)N1C[C@@H](O)[C@@H](O)C1)c1cc2cc(Cl)ccc2[nH]1,-3.66%
17,CCC(CC)C(=O)O,-0.0055%
18,CC[C@H](NC(C)C)[C@H](O)c1ccc(O)c2[nH]c(=O)ccc12,0.496% [at 42.5 µM]
19,CCCCCCC/C=C/C=O,-0.159%
20,OCCCO,-0.429%
21,COc1cccc([C@H](O)C2CCN(CCc3ccc(F)cc3)CC2)c1OC,-3.39%
22,COc1ccc(C(=O)Nc2ccccc2)cc1[N+](=O)[O-],12.1%
23,O=C(Cl)c1cc(Cl)cc(Cl)c1,-2.75%
24,O=c1[nH]nc(-c2ccc([N+](=O)[O-])o2)o1,0.173%
25,COc1ccnc2c1CCCCC2S(=O)c1nc2ccccc2[nH]1 (configuration not stated),2.29% [at 42.5 µM]
26,CC1=C(C)C(=O)C(CCCCC#CCCCC#CCO)=C(C)C1=O,-1.62% [at 42.5 µM]
27,C(/C=C/C=C/Nc1ccccc1)=Nc1ccccc1,0.273%

# Tested on: not listed separately
# Assay: qHTS assay to identify small molecule agonists or antagonists of the thyroid stimulating hormone receptor (TSHR) signaling pathway - wild type cell line counter screen (AID 1259384)
# Conditions: HEK293 wild type, cAMP HTRF counter-screen, active compounds read high; series mostly up to 92.4 µM; cAMP activity change: at the top concentration
# Method in brief: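 Wild-type HEK293 cells were plated 18 h at 37 C/5% CO2, pin-dosed with compound plus Ro20-1724 medium, held 30 min at room temperature, then given cAMP-d2 and anti-cAMP-cryptate; fluorescence was read after 1 h. Fifteen concentrations, triplicate.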
row,Compound,cAMP activity change
1,Oc1ccc(CCNCCCCCCNCCc2ccccc2)cc1O,16.4% [at 42.5 µM]
2,C=C[Si](OCC)(OCC)OCC,-2.96%
3,Cc1cc(C)n(CO)n1,-0.0314%
4,O=c1c2ccccc2oc2ccccc12,2.34%
5,Cc1ccc(NC=O)c(C)c1,-0.73%
6,Clc1nc2ccccc2nc1Cl,0.568%
7,CC(=O)Oc1cccc2c1C(=O)c1c(OC(C)=O)cc(C(=O)O)cc1C2=O,-4.28% [at 42.5 µM]
8,CC(C)(Cc1c[nH]c2ccccc12)NCC(O)COc1ccccc1C#N (configuration not stated),-2.47% [at 42.5 µM]
9,Cc1nc2sccn2c(=O)c1CCN1CCC(=C(c2ccc(F)cc2)c2ccc(F)cc2)CC1,2.48% [at 42.5 µM]
10,CC(Cc1ccccc1)(NC(=O)CN)c1ccccc1 (configuration not stated),-12.1% [at 42.5 µM]
11,O=C(c1ccco1)N1CCNCC1,-4.43% [at 42.5 µM]
12,CC(COc1ccccc1)NC(C)C(O)c1ccc(O)cc1 (configuration not stated),-9.78% [at 42.5 µM]
13,CCOc1ccccc1O,6.57%
14,O=S(=O)(O)c1cc(Cl)c(Cl)cc1Cl,-5.73%
15,O=C(N[C@@H](Cc1ccccc1)[C@@H](O)C(=O)N1C[C@@H](O)[C@@H](O)C1)c1cc2cc(Cl)ccc2[nH]1,-1.33%
16,CCCCCCC/C=C/C=O,-0.251%
17,OCCCO,0.988%
18,COc1cccc([C@H](O)C2CCN(CCc3ccc(F)cc3)CC2)c1OC,-0.943%
19,COc1ccc(C(=O)Nc2ccccc2)cc1[N+](=O)[O-],2.44%
20,O=C(Cl)c1cc(Cl)cc(Cl)c1,2.21%
21,O=C(Nc1ccc2c(c1)Cc1ccccc1-2)C(F)(F)F,1.57%
22,O=c1[nH]nc(-c2ccc([N+](=O)[O-])o2)o1,5.61%
23,COc1ccnc2c1CCCCC2S(=O)c1nc2ccccc2[nH]1 (configuration not stated),0.96% [at 42.5 µM]
24,OCCOc1cccc(OCCO)c1,0.157%

# Biological target: Thyrotropin receptor (Homo sapiens) (UniProt P16473)
# Assay: qHTS assay to identify small molecule antagonists of the thyroid stimulating hormone receptor (TSHR) signaling pathway (AID 1259385); note: nearly all actives have a fitted effect of over 20% in size
# Conditions: TSHR-HEK293 cAMP HTRF, TSH-stimulated antagonist mode; series mostly up to 92.4 µM; activity change, negative = inhibition: at the top concentration
# Method in brief: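 TSHR-HEK293 cells were plated and held 18 h at 37C/5% CO2, then given compound plus Ro20-1724 and stimulated with TSH at 1.5 ng/mL final. After 30 min at room temperature, cAMP was detected with cAMP-d2/anti-cAMP-cryptate (1 h) by fluorescence.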
# Thyrotropin receptor (Homo sapiens), sequence (P16473 whole entry, looked up): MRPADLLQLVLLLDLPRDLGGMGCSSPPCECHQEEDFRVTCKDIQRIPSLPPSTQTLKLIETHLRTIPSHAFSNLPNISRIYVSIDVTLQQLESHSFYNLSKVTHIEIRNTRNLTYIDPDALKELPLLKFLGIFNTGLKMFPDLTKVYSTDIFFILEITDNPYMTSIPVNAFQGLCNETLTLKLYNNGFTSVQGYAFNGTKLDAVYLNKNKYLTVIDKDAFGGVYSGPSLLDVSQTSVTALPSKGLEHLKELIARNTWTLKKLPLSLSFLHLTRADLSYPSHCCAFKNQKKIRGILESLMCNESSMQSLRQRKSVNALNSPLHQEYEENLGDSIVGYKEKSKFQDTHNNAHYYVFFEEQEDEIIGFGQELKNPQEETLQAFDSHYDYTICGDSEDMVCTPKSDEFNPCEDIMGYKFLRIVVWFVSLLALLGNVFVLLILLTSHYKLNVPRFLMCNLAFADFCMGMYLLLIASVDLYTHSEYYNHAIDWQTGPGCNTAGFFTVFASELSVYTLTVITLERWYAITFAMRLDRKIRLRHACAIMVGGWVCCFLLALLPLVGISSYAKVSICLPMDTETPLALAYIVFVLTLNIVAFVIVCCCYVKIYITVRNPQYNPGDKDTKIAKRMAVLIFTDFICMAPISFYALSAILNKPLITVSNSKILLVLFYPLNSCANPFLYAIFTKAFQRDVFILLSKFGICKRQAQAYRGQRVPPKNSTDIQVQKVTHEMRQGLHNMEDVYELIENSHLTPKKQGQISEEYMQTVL
row,Compound,"activity change, negative = inhibition"
1,Oc1ccc(CCNCCCCCCNCCc2ccccc2)cc1O,-9.67% [at 42.5 µM]
2,C=C[Si](OCC)(OCC)OCC,0.595%
3,Cc1cc(C)n(CO)n1,1.3%
4,O=c1c2ccccc2oc2ccccc12,-0.936%
5,CCCCCCCCCCCCCCCCCCCl,0.518% [at 8.39 µM]
6,Cc1ccc(NC=O)c(C)c1,3.04%
7,Clc1nc2ccccc2nc1Cl,-1.14%
8,CC(=O)Oc1cccc2c1C(=O)c1c(OC(C)=O)cc(C(=O)O)cc1C2=O,-0.16% [at 42.5 µM]
9,CC(=O)c1ccc(Cl)c(Cl)c1Cl,-7.02%
10,CCCCCCCCCC(C)C=O (configuration not stated),-0.0217%
11,CC(C)(Cc1c[nH]c2ccccc12)NCC(O)COc1ccccc1C#N (configuration not stated),1.97% [at 42.5 µM]
12,CC(Cc1ccccc1)(NC(=O)CN)c1ccccc1 (configuration not stated),-0.512% [at 42.5 µM]
13,O=C(c1ccco1)N1CCNCC1,-6.82% [at 42.5 µM]
14,CC(COc1ccccc1)NC(C)C(O)c1ccc(O)cc1 (configuration not stated),1.02% [at 42.5 µM]
15,CCOc1ccccc1O,1.73%
16,O=S(=O)(O)c1cc(Cl)c(Cl)cc1Cl,-3.17%
17,O=C(N[C@@H](Cc1ccccc1)[C@@H](O)C(=O)N1C[C@@H](O)[C@@H](O)C1)c1cc2cc(Cl)ccc2[nH]1,-7.17%
18,CCCCCCC/C=C/C=O,-0.116%
19,OCCCO,0.801%
20,COc1cccc([C@H](O)C2CCN(CCc3ccc(F)cc3)CC2)c1OC,-1.26%
21,N#Cc1ccc(CC(=O)c2cccc(C(F)(F)F)c2)cc1,3.8%
22,COc1ccc(C(=O)Nc2ccccc2)cc1[N+](=O)[O-],-8.18%
23,O=c1[nH]nc(-c2ccc([N+](=O)[O-])o2)o1,1.48%
24,COc1ccnc2c1CCCCC2S(=O)c1nc2ccccc2[nH]1 (configuration not stated),0.0386% [at 42.5 µM]
25,OCCOc1cccc(OCCO)c1,1.81%
26,CC1=C(C)C(=O)C(CCCCC#CCCCC#CCO)=C(C)C1=O,6.66% [at 42.5 µM]
